High-throughput results from PubChem.
PfHsp40 rescue: compounds rescuing yeast from Plasmodium falciparum HSP40 toxicity. S. cerevisiae expressing PfHsp40, growth rescue, ATP luminescence. 340,000 compounds, 0.68% hits. growth rescue, % at 12.5 µM; in the data active means growth rescue above about 28%, passing the limit was not always enough; inconclusive means no clear call, values can overlap the other calls;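 further: yeast W303a lacking pdr1 and pdr3 grown in galactose medium; growth measured after three days at 30 °C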
Autofluor counter: flagged as autofluorescent in microsphere protease counterscreen; AID 624483; 360,000 compounds, 3.1% hits; compound autofluorescence counterscreen, microsphere flow cytometry; stronger effect = higher value; fluorescence intensity (no concentration beside the values); in the data active means fluorescence intensity above about 16000; inconclusive means no clear call, values can overlap the other calls
BoNT A protease: BoNT A light chain protease inhibition. inhibition, % at 10 µM. AID 588499. 360,000 compounds, 0.17% hits. multiplex microsphere protease substrate cleavage, flow cytometry; further: plate controls were buffer without enzyme for full effect and enzyme alone for no effect
BoNT-F LC inh: blocks Botulinum neurotoxin F light chain protease; Multiplex microsphere protease cleavage assay, flow cytometry; 360,000 compounds, 0.22% hits; inhibition, % at 10 µM; in the data active means inhibition above about 35%, passing the limit was not always enough; inconclusive means no clear call, values can overlap the other calls; further: plate controls were buffer without enzyme for full effect and enzyme alone for no effect
MazF activator: activators of E. coli MazEF toxin-antitoxin RNase. P0AE70. FAM/BHQ RNA-DNA oligo cleavage fluorescence, 5 h. activation, % at 20 µM. 350,000 compounds, 0.32% hits; in the data active means activation above about 50%
Anthrax LF inh2: inhibitors of Bacillus anthracis lethal factor protease | 360,000 compounds, 0.12% hits | multiplex microsphere protease cleavage assay, LF | inhibition, % at 10 µM | AID 588501; further: plate controls were buffer without enzyme for full effect and enzyme alone for no effect
Target sequence (P15917 whole entry, looked up): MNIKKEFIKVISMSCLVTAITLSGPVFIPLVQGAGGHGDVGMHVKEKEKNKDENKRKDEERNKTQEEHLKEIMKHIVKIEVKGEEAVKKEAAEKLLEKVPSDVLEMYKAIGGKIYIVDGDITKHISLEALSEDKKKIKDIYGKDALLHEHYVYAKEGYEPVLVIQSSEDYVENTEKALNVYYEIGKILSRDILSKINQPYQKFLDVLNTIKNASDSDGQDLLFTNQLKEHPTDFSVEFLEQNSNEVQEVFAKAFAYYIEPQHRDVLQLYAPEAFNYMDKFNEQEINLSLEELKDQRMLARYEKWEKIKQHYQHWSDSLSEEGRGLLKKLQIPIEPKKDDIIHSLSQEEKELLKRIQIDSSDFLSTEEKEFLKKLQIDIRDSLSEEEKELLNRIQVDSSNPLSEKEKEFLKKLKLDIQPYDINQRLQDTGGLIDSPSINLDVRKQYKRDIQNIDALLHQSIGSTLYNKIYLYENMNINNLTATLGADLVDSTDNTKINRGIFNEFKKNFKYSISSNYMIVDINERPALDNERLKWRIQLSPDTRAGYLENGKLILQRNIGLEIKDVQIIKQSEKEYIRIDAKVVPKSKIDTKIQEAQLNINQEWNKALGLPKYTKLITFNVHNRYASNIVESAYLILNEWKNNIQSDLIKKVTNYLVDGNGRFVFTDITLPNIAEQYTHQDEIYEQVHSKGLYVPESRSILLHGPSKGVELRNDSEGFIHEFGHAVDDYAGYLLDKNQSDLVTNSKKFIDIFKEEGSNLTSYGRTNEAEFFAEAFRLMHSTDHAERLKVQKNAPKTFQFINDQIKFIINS
* marks the source's active call; other numbers are inactive results; ? = inconclusive; . = not tested or not shown; ! = not active in a repeat. Shown are actives, neighbours in structure and some others; about 4.3% of the full set was active somewhere. Unless noted, no stated cut-off is given here; in the data, active means inhibition above about 30%; inconclusive means no clear call, values can overlap the other calls; inactive means below that.

SMILES	PfHsp40 rescue	Autofluor counter	BoNT A protease	BoNT-F LC inh	MazF activator	Anthrax LF inh2
c1ccc2c(c1)oc1c(Nc3ccc4c(c3)OCCO4)ncnc12	-1	19956*	2	2	12	-4
CC(=O)c1ccc2cc3c(cc2c1)OCO3	.	3943	0	-4	7	0
O=C(O)/C=C/C(=O)Nc1cc(F)ccc1F	-1	4451	0	-1	6	-4
CCCCN(C)CCCNC(=O)/C=C1\Sc2ccccc2NC1=O	0	4043	-3	-14	3	-4
Cc1cccc(CN2CCN(CC(=O)N3CCCC3)C2=O)c1	-1	8439	1	6	9	-1
CCN(CC)S(=O)(=O)c1ccc(F)c(C(=O)NCCC(C)C)c1	-1	17171*	?	-2	3	1
CC(=O)c1cc2c(cc1NS(=O)(=O)c1ccc(C)cc1)OCO2	-1	20111*	9	5	4	-11
COc1ccc(C(=O)N/N=C(\C)CC(=O)NC2CCCCC2)c(OC)c1	0	4872	-5	-7	-4	0
Cc1cc(/C=C2\C(=O)NC(=O)N(c3ccc(Br)cc3)C2=O)c(C)n1C	0	2729	0	-4	87*	-1
O=S1(=O)[C@H]2C[C@H](CO)O[C@@]2(CO)CN1Cc1ccc(-c2ccc(F)cc2)cc1	-1	3813	0	-5	-2	-6
Cc1ccc(C2=Nc3ccccc3N=C(c3ccc([N+](=O)[O-])cc3)C2)c(O)c1	-1	2141	1	0	7	0
CC(=O)Nc1ccc(/C=C(\C#N)C(N)=O)cc1	0	3652	2	35*	7	?
Cc1ccc(OCCSc2nnc(-c3cccs3)n2C)cc1	0	20327*	?	-2	-3	1
COc1cccc(-c2nnc(SCC(=O)N(C(C)C)C(C)C)o2)c1	2	24162*	?	-5	-4	-3
O=C(O)c1cccc(NS(=O)(=O)c2ccc3c(c2)OCCCO3)c1	1	4190	0	-2	5	2
O=C(Nc1ccccc1)Nc1ncc(C(F)(F)F)cc1Cl	.	3600	0	-1	-19	-1
COc1ccc(N(CC(O)CN2C(=O)NC(C)(C)C2=O)S(=O)(=O)c2ccc(C)cc2)cc1 (stereo unspecified)	0	23111*	1	2	3	3
CC1Oc2ccccc2N(CC(=O)N2CCCc3ccccc32)C1=O (stereo unspecified)	-1	18633*	11	13	-12	-16
Cn1c(N)c(C(=O)Nc2ccc3ccccc3c2)sc1=S	-1	21788*	?	2	11	-1
CC(C)/C=C1\CC/C(=C\c2ccc(N(C)C)cc2)C1=O	0	6586	34*	9	419*	16
CCN1/C(=C/c2ccc3ccccc3[n+]2CCCS(=O)(=O)[O-])C=Cc2cc(C)ccc21	-1	2927	-1	-23	-4	-8
CC1CCN(C(=O)CSc2nc3ccccc3s2)CC1	-1	23396*	1	0	-7	1
Nc1nncn1C(=O)c1c(Cl)cccc1Cl	0	17890*	5	3	-1	1
CCCn1c2ccccc2c2nnc(SCC(=O)OCC)nc21	0	2128	0	-8	0	0
CCCCOc1ccc(N(CC(=O)NCc2ccccc2)C(=O)c2csnn2)cc1	1	5771	1	6	2	-1
SMILES	PfHsp40 rescue	Autofluor counter	BoNT A protease	BoNT-F LC inh	MazF activator	Anthrax LF inh2
CNC(=S)N1N=C(c2ccc(Br)cc2)CC1c1ccc(Br)cc1 (stereo unspecified)	0	21159*	0	-4	-11	-3
COc1ccc(OC)c(C2C3CN(C(C)C)CC=C3C(C#N)=C(N)C2(C#N)C#N)c1 (stereo unspecified)	0	5415	0	6	8	-1
CCNS(=O)(=O)c1ccc(CCC(=O)NCc2ccccn2)cc1	-1	4071	-10	?	-3	9
COc1cccc(N2CCN(C(=O)C3C4C=CC5(CN(Cc6ccccc6Cl)C(=O)C35)O4)CC2)c1 (stereo unspecified)	0	23129*	-1	1	3	-2
CSCCC(NC(=O)c1cccc(C)c1)C(=O)OCN1C(=O)c2ccccc2C1=O (stereo unspecified)	-1	?	0	?	-4	4
CC(Sc1nnc(-c2ccco2)o1)C(=O)NCCC1=CCCCC1 (stereo unspecified)	1	4089	1	-4	41	-5
CCN(CC)C(=O)C1=C(C)N(CCCOC)C(=O)C(CC(=O)NC2CC2)C1 (stereo unspecified)	.	3638	1	4	2	5
